This is an account of results in PubChem BioAssay (NCI).

A short description of assay [1]: NCI Yeast Anticancer Drug Screen. Data for the rad50 strain (AID 155).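 Further: 0% = growth of vehicle-only cultures of the same strain.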 The note with it: S. cerevisiae rad50 strain growth inhibition, active compounds read high. The essentials: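 Compounds were tested on a yeast strain with an engineered DNA damage repair alteration; the reported value is growth inhibition normalised to vehicle treatment.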
Assay [2] can be described thus: NCI Yeast Anticancer Drug Screen. Data for the mec2-1 strain (AID 157). As to conditions: S. cerevisiae mec2-1 strain, active compounds read high. The essentials: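 Strain: mec2-1 (DNA repair/cell cycle alteration). Compound exposure, then growth measured; inhibition expressed relative to vehicle.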
Assay [3] is described as follows: NCI Yeast Anticancer Drug Screen. Data for the sgs1 mgt1 strain (AID 161).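 Further: 0% = growth of cultures given vehicle only.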 As to conditions: S. cerevisiae sgs1 mgt1 strain, active compounds read high. An outline of the steps: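 Genetically altered yeast, compound exposure, growth inhibition relative to vehicle.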
Assay [4] can be described thus: NCI Yeast Anticancer Drug Screen. Data for the cln2 rad14 strain (AID 165).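 Further: 0% = growth equal to vehicle treated cultures.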 As to conditions: S. cerevisiae cln2 rad14 strain, active compounds read high. An outline of the steps: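 Compounds are applied to the cln2 rad14 yeast strain, and growth is then compared with that of vehicle-treated cultures to give inhibition.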
Assay [5] is described as follows: NCI Yeast Anticancer Drug Screen. Data for the bub3 strain (AID 167). As to conditions: S. cerevisiae bub3 mutant strain, active compounds read high. The essentials:
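Growth of a checkpoint-deficient yeast mutant is measured after compound exposure. Values represent inhibition relative to vehicle.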

A short description of assay [6]: NCI Yeast Anticancer Drug Screen. Data for the wt2 strain (AID 169).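 Further: 0% = growth of vehicle-treated yeast cultures.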 The note with it: S. cerevisiae wt2 strain growth inhibition, active compounds read high. The essentials:
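This strain belongs to a panel of yeast strains with defined genetic alterations in DNA damage repair or cell cycle control. Compounds are applied, and growth inhibition is measured against vehicle-treated cultures.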

Assay [7] in a line: NCI Yeast Anticancer Drug Screen. Data for the mlh1 rad18 strain (AID 175). As to conditions: S. cerevisiae mlh1 rad18 strain growth inhibition, active compounds read high. An outline of the steps: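 Read-out is yeast growth inhibition, calculated against vehicle-only controls. The compound was applied to a strain engineered with DNA damage repair alterations.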
Where [8] appears, read: at 5.0 µM (retest, dose inferred, filed as 0.5).
Where [9] appears, read: at 50.0 µM (retest, dose inferred, filed as 5.0).

This is part of a sample that, as a whole, favours compounds with a hit. Of some 79,000 tested, about 15% had one in any assay. A number with no mark means an inactive call. Calls of active or inactive are those of the source. No stated cut-off is given here; in the data, active means growth inhibition above about 70%; inactive means the rest.

For `COc1ccc(CC(=O)c2ccc(O)cc2O)cc1`, the growth inhibition in assay [1] (setting [8]) was 30%; in assay [1] (setting [9]), 90% (active); in assay [1] (at 50.0 µM) it was 49.5%; in assay [2] (setting [8]) it was 38%; in assay [2] (setting [9]), 80% (active); in assay [2] (at 50.0 µM), 42.3%. For the same compound, the growth inhibition is -22% in assay [3] (setting [8]); 73% (active) in assay [3] (setting [9]); 54.8% in assay [3] (at 50.0 µM); 64% in assay [4] (setting [8]); 76% (active) in assay [4] (setting [9]); 52.2% in assay [4] (at 50.0 µM). In addition, the growth inhibition in assay [5] (setting [8]) was -6%; in assay [5] (setting [9]), 71% (active); in assay [5] (at 50.0 µM) it was 77.1% (active); in assay [6] (at 1.2 µM) it was -4%; in assay [6] (at 3.7 µM) it was -4%; in assay [6] (at 11.0 µM) it was -13%. Further, the growth inhibition in assay [6] (at 33.0 µM) was 14%; in assay [6] (at 100.0 µM), 91% (active); in assay [7] (setting [8]), 19%; in assay [7] (setting [9]) it was 97% (active); in assay [7] (at 50.0 µM), 53.1%.

For `CCOC(=O)c1c[nH]c2cc(C(F)(F)F)ccc2c1=O`, the growth inhibition is 52% in assay [1] (setting [8]); 93% (active) in assay [1] (setting [9]); 52% in assay [1] (at 50.0 µM); 74% (active) in assay [2] (setting [8]); 96% (active) in assay [2] (setting [9]); -0.25% in assay [2] (at 50.0 µM). Also, the growth inhibition in assay [3] (setting [8]) was -23%; in assay [3] (setting [9]), -11%; in assay [3] (at 50.0 µM), 26.3%; in assay [4] (setting [8]), 9%; in assay [4] (setting [9]), 24%; in assay [4] (at 50.0 µM) it was 9.15%. Further, the growth inhibition in assay [5] (setting [8]) was 22%; in assay [5] (setting [9]), 2%; in assay [5] (at 50.0 µM), 69.9%; in assay [6] (at 1.2 µM), -3%; in assay [6] (at 3.7 µM), -8%; in assay [6] (at 11.0 µM), -9%. Also, the growth inhibition was -10% in assay [6] (at 33.0 µM); -10% in assay [6] (at 100.0 µM); 56% in assay [7] (setting [8]); 99% (active) in assay [7] (setting [9]); 1.5% in assay [7] (at 50.0 µM).

Consider `Cc1c2ccccc2c(C=O)c2ccccc12`, for which the growth inhibition in assay [1] (setting [8]) was 40%; in assay [1] (setting [9]) it was 96% (active); in assay [1] (at 50.0 µM) it was 86.2% (active); in assay [2] (setting [8]), 44%; in assay [2] (setting [9]), 99% (active); in assay [2] (at 50.0 µM) it was 89% (active). For the same compound, the growth inhibition in assay [3] (setting [8]) was -13%; in assay [3] (setting [9]), 57%; in assay [3] (at 50.0 µM), 91.2% (active); in assay [4] (setting [8]), 50%; in assay [4] (setting [9]), 59%; in assay [4] (at 50.0 µM) it was 88.2% (active). Besides, the growth inhibition in assay [5] (setting [8]) was 2%; in assay [5] (setting [9]) it was 67%; in assay [5] (at 50.0 µM), 88.5% (active); in assay [6] (at 1.2 µM) it was -11%; in assay [6] (at 3.7 µM), -16%; in assay [6] (at 11.0 µM) it was -4%. The growth inhibition in assay [6] (at 33.0 µM) is 23%; in assay [6] (at 100.0 µM), 93% (active); in assay [7] (setting [8]), 40%; in assay [7] (setting [9]) it was 99% (active); in assay [7] (at 50.0 µM), 87.4% (active).

For `CC[N+](C)(C)c1ccccc1`, the growth inhibition is 42% in assay [1] (setting [8]); 90% (active) in assay [1] (setting [9]); 61.8% in assay [1] (at 50.0 µM); 48% in assay [2] (setting [8]); 93% (active) in assay [2] (setting [9]); 26.7% in assay [2] (at 50.0 µM). Further, the growth inhibition was -40% in assay [3] (setting [8]); 1% in assay [3] (setting [9]); 48.2% in assay [3] (at 50.0 µM); 46% in assay [4] (setting [8]); 24% in assay [4] (setting [9]); 17.9% in assay [4] (at 50.0 µM). Besides, the growth inhibition is -1% in assay [5] (setting [8]); 28% in assay [5] (setting [9]); 74.2% (active) in assay [5] (at 50.0 µM); -24% in assay [6] (at 1.2 µM); -23% in assay [6] (at 3.7 µM); -25% in assay [6] (at 11.0 µM). For the same compound, the growth inhibition in assay [6] (at 33.0 µM) was -16%; in assay [6] (at 100.0 µM), -24%; in assay [7] (setting [8]), 45%; in assay [7] (setting [9]), 82% (active); in assay [7] (at 50.0 µM), 28.9%.

`Nc1cc2ccccc2cc1Br`: the growth inhibition in assay [1] (setting [8]) was 43%; in assay [1] (setting [9]), 73% (active); in assay [1] (at 50.0 µM) it was 81% (active); in assay [2] (setting [8]), 30%; in assay [2] (setting [9]), 62%; in assay [2] (at 50.0 µM), 42.9%. For the same compound, the growth inhibition is 14% in assay [3] (setting [8]); 26% in assay [3] (setting [9]); 71.8% (active) in assay [3] (at 50.0 µM); 54% in assay [4] (setting [8]); 44% in assay [4] (setting [9]); 41.6% in assay [4] (at 50.0 µM). The growth inhibition in assay [5] (setting [8]) was 22%; in assay [5] (setting [9]), 52%; in assay [5] (at 50.0 µM) it was 74.7% (active); in assay [6] (at 1.2 µM), -13%; in assay [6] (at 3.7 µM), -17%; in assay [6] (at 11.0 µM) it was -17%. Also, the growth inhibition was 12% in assay [6] (at 33.0 µM); 97% (active) in assay [6] (at 100.0 µM); 40% in assay [7] (setting [8]); 82% (active) in assay [7] (setting [9]); 45% in assay [7] (at 50.0 µM).

For `Fc1ccccc1-c1ncc(-c2ccccc2)o1`, the growth inhibition is 65% in assay [1] (setting [8]); 96% (active) in assay [1] (setting [9]); 23.4% in assay [1] (at 50.0 µM); 60% in assay [2] (setting [8]); 94% (active) in assay [2] (setting [9]); 22.2% in assay [2] (at 50.0 µM). Besides, the growth inhibition in assay [3] (setting [8]) is -14%; in assay [3] (setting [9]), 60%; in assay [3] (at 50.0 µM), 51.8%; in assay [4] (setting [8]) it was 39%; in assay [4] (setting [9]) it was 70% (active); in assay [4] (at 50.0 µM), 13.7%. In addition, the growth inhibition in assay [5] (setting [8]) was 24%; in assay [5] (setting [9]), 82% (active); in assay [5] (at 50.0 µM), 16.7%; in assay [6] (at 1.2 µM) it was -1%; in assay [6] (at 3.7 µM), -3%; in assay [6] (at 11.0 µM), -10%. Also, the growth inhibition is -2% in assay [6] (at 33.0 µM); 28% in assay [6] (at 100.0 µM); 36% in assay [7] (setting [8]); 91% (active) in assay [7] (setting [9]); 4.3% in assay [7] (at 50.0 µM).

With `CC(NNC(=S)N1CCN(c2ccccn2)CC1)c1nccc2ccccc12` (configuration not stated), the growth inhibition was 26% in assay [1] (setting [8]); 98% (active) in assay [1] (setting [9]); 69.1% in assay [1] (at 50.0 µM); 51% in assay [2] (setting [8]); 98% (active) in assay [2] (setting [9]); 22.1% in assay [2] (at 50.0 µM). Moreover, the growth inhibition is 58% in assay [3] (setting [8]); 99% (active) in assay [3] (setting [9]); 1.8% in assay [3] (at 50.0 µM); 63% in assay [4] (setting [8]); 98% (active) in assay [4] (setting [9]); 8.35% in assay [4] (at 50.0 µM). The growth inhibition in assay [5] (setting [8]) was 83% (active); in assay [5] (setting [9]), 99% (active); in assay [5] (at 50.0 µM) it was 6.2%; in assay [7] (setting [8]), 49%; in assay [7] (setting [9]), 98% (active).

Regarding `Nc1ccc(Cn2ccc3c4c(N)nc(N)nc4ccc32)cc1`, the growth inhibition is 14% in assay [1] (setting [8]); 83% (active) in assay [1] (setting [9]); 33.7% in assay [1] (at 50.0 µM); 29% in assay [2] (setting [8]); 96% (active) in assay [2] (setting [9]); 68.3% in assay [2] (at 50.0 µM). Moreover, the growth inhibition in assay [3] (setting [8]) was 7%; in assay [3] (setting [9]), 88% (active); in assay [3] (at 50.0 µM) it was 72.7% (active); in assay [4] (setting [8]), 6%; in assay [4] (setting [9]), 60%; in assay [4] (at 50.0 µM), 63.2%. The growth inhibition in assay [5] (setting [8]) is -10%; in assay [5] (setting [9]), 84% (active); in assay [5] (at 50.0 µM) it was 41.4%; in assay [7] (setting [8]), 13%; in assay [7] (setting [9]), 87% (active).
